Records with an inconclusive call do not appear. Entries that show only a call come without a potency. Activity calls are given as the source filed them. Unless noted, calls come from the whole dose curve; as a rule, active = well fitted curve in the direction sought with a large enough effect; inconclusive = small, poorly fitted or top-dose-only effect, or another doubt; inactive = no such curve, though single readings can be large; an effect the other way counts as inactive or inconclusive.
Key:
[1] = qHTS assay for measurement of the activity of small molecule inhibitors on Zika virus induced Caspase-3 activity in human iPSC derived neural progenitor cells (hNPCs) (AID 1224857); note: nearly all actives have a fitted effect of over 65% in size; note: potency is the fitted concentration of half-maximal effect
In short: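 Caspase-3/7 induction by a 6-hour ZIKV infection was quantified with a luminescent Caspase-Glo 3/7 reagent incubated 30 minutes at room temperature. Compounds were preincubated with hNPCs for 1 hour; inhibition was calculated against uninfected and infected control wells.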

[2] = qHTS assay for measurement of the activity of small molecule inhibitors on Zika virus induced Caspase-3 activity in human astrocytoma cells (AID 1224859); note: potency is the fitted concentration of half-maximal effect
In short: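 In SNB-19 cells plated at 250 cells/well and grown 16-20 h, compounds were applied 1 h before ZIKV (2 FFU/cell). Six hours later caspase-3/7 luminescence was recorded.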

[3] = Natriuretic polypeptide receptor (hNpr1) antagonism - Pilot counterscreen GloSensor control cell line (AID 1347045; calls by dose curve; note: potency is the fitted concentration of half-maximal effect)
In short: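 This counterscreen uses HEK293 cells expressing the GIP/pGS-40F cGMP biosensor. Compound-treated cells are challenged with 50 uM sodium nitroprusside, and the luciferase signal is compared before and after stimulation.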

[4] = molecular target: Atrial natriuretic peptide receptor 1 (Homo sapiens) (UniProt P16066); experiment: Natriuretic polypeptide receptor (hNpr1) antagonism - Pilot screen (AID 1347049; calls by dose curve;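 note: agonist-evoked cGMP luminescence read 20 min after hNppA addition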; note: potency is the fitted concentration of half-maximal effect)
Chain of Atrial natriuretic peptide receptor 1 (Homo sapiens) (P16066 whole entry, looked up): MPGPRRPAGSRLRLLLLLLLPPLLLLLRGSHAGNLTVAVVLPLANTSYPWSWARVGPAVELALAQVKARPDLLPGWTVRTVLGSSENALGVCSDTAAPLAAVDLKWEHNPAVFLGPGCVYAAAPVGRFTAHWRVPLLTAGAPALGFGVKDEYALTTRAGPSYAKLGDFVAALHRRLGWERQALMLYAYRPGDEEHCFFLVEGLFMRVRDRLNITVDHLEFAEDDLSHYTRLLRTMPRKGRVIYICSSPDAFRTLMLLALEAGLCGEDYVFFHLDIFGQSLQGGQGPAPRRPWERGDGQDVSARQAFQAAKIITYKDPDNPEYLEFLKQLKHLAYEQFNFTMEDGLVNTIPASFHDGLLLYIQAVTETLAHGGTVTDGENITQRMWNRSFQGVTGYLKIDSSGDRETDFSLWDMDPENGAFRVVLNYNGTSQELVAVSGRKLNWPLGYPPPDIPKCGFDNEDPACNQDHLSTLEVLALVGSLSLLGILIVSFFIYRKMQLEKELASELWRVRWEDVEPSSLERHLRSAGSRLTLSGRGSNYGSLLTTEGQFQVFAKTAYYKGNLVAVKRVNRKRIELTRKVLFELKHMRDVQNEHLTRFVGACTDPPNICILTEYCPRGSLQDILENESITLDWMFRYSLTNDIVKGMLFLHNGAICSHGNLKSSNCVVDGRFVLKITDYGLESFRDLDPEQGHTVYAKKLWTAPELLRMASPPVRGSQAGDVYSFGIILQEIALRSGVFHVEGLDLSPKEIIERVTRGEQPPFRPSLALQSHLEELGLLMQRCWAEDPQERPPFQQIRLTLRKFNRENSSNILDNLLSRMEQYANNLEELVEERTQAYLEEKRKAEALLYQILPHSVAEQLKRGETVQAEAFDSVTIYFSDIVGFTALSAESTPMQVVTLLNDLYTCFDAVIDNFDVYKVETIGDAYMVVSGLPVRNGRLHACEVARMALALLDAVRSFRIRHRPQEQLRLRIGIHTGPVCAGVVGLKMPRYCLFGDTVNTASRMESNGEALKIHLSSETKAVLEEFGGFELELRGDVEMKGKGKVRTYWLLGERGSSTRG
In short: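 HEK293 cells expressing hNpr1 and GloSensor cGMP luciferase, 1500/well, loaded with 2% GloSensor reagent 2 h, compound 30 min at room temperature; luminescence read before and 20 min after 0.1 nM hNppA stimulation.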

[5] = molecular target: Atrial natriuretic peptide receptor 2 (Homo sapiens) (UniProt P20594); experiment: Natriuretic polypeptide receptor (hNpr2) antagonism - Pilot subtype selectivity assay (AID 1347050; calls by dose curve; note: potency is the fitted concentration of half-maximal effect)
Chain of Atrial natriuretic peptide receptor 2 (Homo sapiens) (P20594 whole entry, looked up): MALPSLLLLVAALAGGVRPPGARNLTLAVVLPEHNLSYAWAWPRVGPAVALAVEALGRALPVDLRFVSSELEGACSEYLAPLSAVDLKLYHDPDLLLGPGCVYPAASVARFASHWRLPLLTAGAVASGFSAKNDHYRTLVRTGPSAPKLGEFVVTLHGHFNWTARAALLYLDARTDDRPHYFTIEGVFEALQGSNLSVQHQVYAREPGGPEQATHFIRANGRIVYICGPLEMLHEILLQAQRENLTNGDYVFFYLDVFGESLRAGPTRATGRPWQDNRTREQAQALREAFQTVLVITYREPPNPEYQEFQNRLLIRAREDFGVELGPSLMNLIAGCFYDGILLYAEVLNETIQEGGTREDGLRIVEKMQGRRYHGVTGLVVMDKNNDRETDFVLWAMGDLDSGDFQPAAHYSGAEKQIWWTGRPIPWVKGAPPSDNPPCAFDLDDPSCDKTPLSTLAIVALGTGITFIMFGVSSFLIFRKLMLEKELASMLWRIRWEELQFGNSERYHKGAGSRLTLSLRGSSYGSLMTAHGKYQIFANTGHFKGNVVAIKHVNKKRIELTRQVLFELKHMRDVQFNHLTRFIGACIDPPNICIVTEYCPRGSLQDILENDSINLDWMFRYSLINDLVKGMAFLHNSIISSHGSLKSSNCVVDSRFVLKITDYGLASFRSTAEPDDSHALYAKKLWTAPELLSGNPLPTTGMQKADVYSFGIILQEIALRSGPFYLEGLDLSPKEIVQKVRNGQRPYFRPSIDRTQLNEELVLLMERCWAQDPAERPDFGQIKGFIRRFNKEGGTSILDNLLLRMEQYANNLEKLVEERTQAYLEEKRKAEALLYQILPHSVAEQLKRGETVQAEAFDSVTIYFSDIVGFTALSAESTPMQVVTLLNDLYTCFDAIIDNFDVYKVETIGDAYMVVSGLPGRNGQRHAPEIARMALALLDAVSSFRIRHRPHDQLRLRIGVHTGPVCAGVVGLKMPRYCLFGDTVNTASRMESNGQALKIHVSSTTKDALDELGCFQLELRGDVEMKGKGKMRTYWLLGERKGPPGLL
In short: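 HEK293 cells expressing hNpr2 and a GloSensor cGMP luciferase sensor, 1500/well, preloaded 2 h with 2% GloSensor reagent, compound 30 min, then 1 nM hNppC for 20 min. Antagonism from luminescence after versus baseline pre-read; LOPAC in 1:5 titrations.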

[6] = molecular target: T1, Tyrosine-protein phosphatase non-receptor type substrate 1 (Homo sapiens) + Leukocyte surface antigen CD47 (Homo sapiens) (UniProt P78324+Q08722); experiment: CD47-SIRPalpha protein protein interaction - LANCE assay qHTS validation (AID 1347057; active = well fitted curve in the direction sought with a large enough effect in the signal ratio, with a control signal flat, not every such curve was filed as active; the % refers to the signal ratio; note: series mostly up to about 38 µM)
T1 sequence (P78324 whole entry, looked up): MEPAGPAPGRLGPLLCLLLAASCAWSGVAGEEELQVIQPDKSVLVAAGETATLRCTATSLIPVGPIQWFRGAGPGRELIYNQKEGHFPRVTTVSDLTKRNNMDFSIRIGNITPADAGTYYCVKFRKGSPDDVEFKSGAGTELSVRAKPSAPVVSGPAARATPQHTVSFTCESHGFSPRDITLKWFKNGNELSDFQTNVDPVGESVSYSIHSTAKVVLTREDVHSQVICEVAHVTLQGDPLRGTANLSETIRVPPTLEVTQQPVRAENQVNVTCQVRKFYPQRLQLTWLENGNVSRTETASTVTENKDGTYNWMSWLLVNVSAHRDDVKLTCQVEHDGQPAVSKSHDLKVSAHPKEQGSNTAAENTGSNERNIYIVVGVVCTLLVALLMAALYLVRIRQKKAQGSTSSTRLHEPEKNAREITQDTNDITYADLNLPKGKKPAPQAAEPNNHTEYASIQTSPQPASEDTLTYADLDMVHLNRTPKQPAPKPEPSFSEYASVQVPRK
T1 sequence (Q08722 whole entry, looked up): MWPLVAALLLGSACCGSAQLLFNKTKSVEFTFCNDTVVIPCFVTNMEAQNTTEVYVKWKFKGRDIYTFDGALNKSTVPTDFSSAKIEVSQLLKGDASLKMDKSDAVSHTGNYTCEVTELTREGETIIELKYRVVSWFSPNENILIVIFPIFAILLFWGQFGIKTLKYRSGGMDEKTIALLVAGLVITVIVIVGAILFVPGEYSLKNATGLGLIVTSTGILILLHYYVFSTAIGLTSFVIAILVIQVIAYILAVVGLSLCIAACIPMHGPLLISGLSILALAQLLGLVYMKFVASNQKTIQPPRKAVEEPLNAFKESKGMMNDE
In short: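 First, His-tagged CD47 and Eu-labelled anti-His antibody met the compound for 30 min; next, site-specifically biotinylated SIRPalpha was added for 30 min; finally streptavidin-APC was added before reading the TR-FRET ratio.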

[7] = molecular target: T1, Tyrosine-protein phosphatase non-receptor type substrate 1 (Homo sapiens) + Leukocyte surface antigen CD47 (Homo sapiens); experiment: CD47-SIRPalpha protein protein interaction - Alpha assay qHTS validation (AID 1347059);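 note: bead proximity luminescence from CD47 binding SIRPalpha after compound preincubation with SIRPalpha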
In short: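 Biotinylated Avi-tagged SIRPalpha (25 nM) preincubated 30 min with compound, then His-tagged CD47 (12.5 nM) added 30 min; AlphaScreen with Ni-NTA acceptor and streptavidin donor beads. PBS pH 7.4, 0.05% IGEPAL, room temperature; 7-point titrations.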

[8] = molecular target: N-terminal Xaa-Pro-Lys N-methyltransferase 1 (Homo sapiens) (UniProt Q9BV86); experiment: qHTS Assay for Inhibitors of N-terminal methyltransferase 1 (NTMT1): LOPAC validation of the NTMT1 SAHH-coupled ThioGlo3 Assay (AID 1347143);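 note: SAH from peptide methylation measured as thiol fluorescence via SAHH coupling and ThioGlo3; nearly all actives have a fitted effect of over 70% in size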; note: potency is the fitted concentration of half-maximal effect
Chain of N-terminal Xaa-Pro-Lys N-methyltransferase 1 (Homo sapiens) (Q9BV86 whole entry, looked up): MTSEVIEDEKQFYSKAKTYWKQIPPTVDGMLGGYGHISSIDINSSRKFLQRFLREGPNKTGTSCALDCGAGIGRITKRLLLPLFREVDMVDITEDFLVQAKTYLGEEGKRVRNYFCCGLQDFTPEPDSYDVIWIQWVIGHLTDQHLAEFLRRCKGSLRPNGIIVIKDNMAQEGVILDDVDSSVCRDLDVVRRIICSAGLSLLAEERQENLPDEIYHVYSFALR
In short: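 Recombinant human NTMT1 (125nM) was pre-incubated 1 min at room temperature with compounds over a concentration range, then a mix of 100uM SAM, 10uM SAHH and 15uM ThioGlo3 (concentrations in added reagent) was added. ThioGlo3 fluorescence (ex 340/em 450nm) after 30 min was normalized to the initial reading.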

[9] = system: Zika virus NS2B-NS3 protease (unlinked); experiment: Optimization of GU AMC qHTS for Zika virus inhibitors: Unlinked NS2B-NS3 protease assay (AID 1347151); note: nearly all actives have a fitted effect of over 80% in size; note: potency is the fitted concentration of half-maximal effect
In short: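 Noncovalent complex of NS2B hydrophilic domain and NS3 protease domain, 25 nM final, in 10 mM Tris-HCl pH 8.0, 0.01% Tween 20. AMC fluorescence change over 15 min at room temperature was fitted to a 4-parameter Hill equation.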

[10] = NS1 protein of Zika virus - qHTS assay to identify small molecule inhibitors in human HEK 293 cells (AID 1347053); note: nearly all actives have a fitted effect of over 55% in size; note: potency is the fitted concentration of half-maximal effect
In short: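 HEK 293; 20 h pre-culture, 37 C/5% CO2; cpd 1 h pre-infection; ZIKV MR766, MOI = 0.5, 24 h, 37 C; TR-FRET NS1 readout (two anti-NS1 Abs); norm. to no-virus vs infected.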

[11] = molecular target: Parathyroid hormone/parathyroid hormone-related peptide receptor (Homo sapiens) (UniProt Q03431); experiment: qHTS for PTHR1 Agonists: Optimization Screen against the NCGC LOPAC library (AID 1347079);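 note: GloSensor cAMP luminescence in HEK-293 GP2 cells expressing human PTHR1 with IBMX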
Chain of Parathyroid hormone/parathyroid hormone-related peptide receptor (Homo sapiens) (Q03431 whole entry, looked up): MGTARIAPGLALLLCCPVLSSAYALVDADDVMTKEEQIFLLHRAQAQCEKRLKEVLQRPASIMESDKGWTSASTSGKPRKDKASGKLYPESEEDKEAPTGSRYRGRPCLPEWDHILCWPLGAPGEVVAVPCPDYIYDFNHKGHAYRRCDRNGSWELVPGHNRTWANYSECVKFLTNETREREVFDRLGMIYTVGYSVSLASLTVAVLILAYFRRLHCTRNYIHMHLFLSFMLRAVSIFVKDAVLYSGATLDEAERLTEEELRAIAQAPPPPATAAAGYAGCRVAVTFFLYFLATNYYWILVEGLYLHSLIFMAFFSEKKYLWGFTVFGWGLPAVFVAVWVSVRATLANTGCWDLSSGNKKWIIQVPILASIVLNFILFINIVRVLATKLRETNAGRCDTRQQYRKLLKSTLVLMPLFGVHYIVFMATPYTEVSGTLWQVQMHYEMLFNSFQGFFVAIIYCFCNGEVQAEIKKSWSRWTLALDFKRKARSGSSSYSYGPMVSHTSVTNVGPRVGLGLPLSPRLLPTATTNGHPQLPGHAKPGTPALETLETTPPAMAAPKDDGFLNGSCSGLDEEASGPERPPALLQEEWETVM
In short: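 Compounds were tested across a qHTS titration. PTHR1-expressing GP2 cells report cAMP rises via GloSensor luminescence after 1 hr compound exposure at 37C with IBMX present.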

Furin (Homo sapiens) = Furin (Homo sapiens) (UniProt P09958); experiment: Furin counterscreen qHTS for Zika virus inhibitors (AID 1347149);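 note: purified recombinant full-length human furin enzyme at 5 nM; fluorescence gain from furin cutting a BOC-RVRR-AMC peptide substrate over 15 min; top concentration of the series differs between compounds; nearly all actives have a fitted effect of over 70% in size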
Chain of Furin (Homo sapiens) (P09958 whole entry, looked up): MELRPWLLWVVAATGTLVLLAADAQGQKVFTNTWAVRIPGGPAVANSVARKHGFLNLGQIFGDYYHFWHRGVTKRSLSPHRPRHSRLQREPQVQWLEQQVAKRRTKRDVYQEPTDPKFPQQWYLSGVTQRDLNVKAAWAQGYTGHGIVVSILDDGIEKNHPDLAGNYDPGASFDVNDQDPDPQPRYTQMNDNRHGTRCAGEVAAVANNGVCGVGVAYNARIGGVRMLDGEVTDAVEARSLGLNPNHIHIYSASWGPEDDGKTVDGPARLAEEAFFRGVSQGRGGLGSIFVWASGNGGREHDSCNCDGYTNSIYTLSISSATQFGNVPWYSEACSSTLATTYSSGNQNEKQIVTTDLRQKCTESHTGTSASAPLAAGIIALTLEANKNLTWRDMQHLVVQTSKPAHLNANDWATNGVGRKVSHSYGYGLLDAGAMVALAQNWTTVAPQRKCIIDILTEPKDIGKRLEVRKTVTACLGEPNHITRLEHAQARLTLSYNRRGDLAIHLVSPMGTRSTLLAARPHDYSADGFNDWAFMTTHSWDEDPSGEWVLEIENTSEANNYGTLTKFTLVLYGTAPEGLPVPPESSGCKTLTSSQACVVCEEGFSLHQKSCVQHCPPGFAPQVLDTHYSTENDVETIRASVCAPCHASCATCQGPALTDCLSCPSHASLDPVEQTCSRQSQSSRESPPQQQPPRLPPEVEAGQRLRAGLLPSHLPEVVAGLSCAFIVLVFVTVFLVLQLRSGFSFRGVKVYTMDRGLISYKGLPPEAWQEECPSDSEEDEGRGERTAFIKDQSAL
In short: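 Fluorogenic cleavage of BOC-RVRR-AMC (2 microM final, Km ~15 µM) was monitored (ex 340, em 450 nm) at 37C after 15 min RT preincubation of 5 nM furin with compounds in HEPES pH 7.0 buffer with CaCl2 and Triton X-100. Percent inhibition was fitted to a 4-parameter Hill curve.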

[12] = system: Zika virus NS2B-NS3 protease (linked construct); experiment: Confirmatory screen NINDS AMC qHTS for Zika virus inhibitors (AID 1347152);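 note: AMC fluorescence gain from cleaved Bz-Nle-KRR-AMC substrate over 15 min; top concentration of the series differs between compounds; nearly all actives have a fitted effect of over 70% in size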
In short: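 Purified NS2B-NS3 protease with NS2B hydrophilic domain linked to NS3 protease domain by flexible linker, 1 nM final in 10 mM Tris-HCl pH 8.0, 0.01% Tween 20. Compounds preincubated 15 min, room temperature; Bz-Nle-KRR-AMC 10 microM (Km 18.3 µM); 15-min fluorescence change, 4-parameter Hill fit.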

[13] = system: Zika virus NS2B-NS3 protease (unlinked complex); experiment: Confirmatory screen GU AMC qHTS for Zika virus inhibitors (AID 1347153); note: nearly all actives have a fitted effect of over 70% in size
In short: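 Unlinked enzyme 25 nM, Tris pH 8.0/0.01% Tween 20; cpd 15 min RT, dark; + AMC substrate 10 µM (Km 18.3 µM); 340/450 nm read at t0 and 15 min; % inhibition → 4-param fit.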

[14] = molecular target: T1, Tyrosine-protein phosphatase non-receptor type substrate 1 (Homo sapiens) + Leukocyte surface antigen CD47 (Homo sapiens); experiment: CD47-SIRPalpha protein protein interaction - HTRF assay qHTS validation (AID 1347058; active = well fitted curve in the direction sought with a large enough effect in the signal ratio, not every such curve was filed as active; the % refers to the signal ratio;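 note: recombinant soluble extracellular CD47 with His tag and biotinylated SIRPalpha domains; series mostly up to about 38 µM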)
In short: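 TR-FRET read (Ch1/Ch2 ratio) of soluble extracellular CD47 and Avi-biotinylated SIRPalpha domains in PBS pH 7.4 with 0.05% IGEPAL; 7-point compound titration. Sequential 30 min room-temperature steps; non-biotinylated SIRPalpha as control inhibitor.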

SMILES	Potency [1]	Potency [2]	Potency [3]	Potency [4]	Potency [5]	Potency [6]	Potency [7]	Potency [8]	Potency [9]	Potency [10]	Potency [11]	Potency (Furin (Homo sapiens))	Potency [12]	Potency [13]	outcome [14]
O=C(O)[C@H]1NCCC[C@H]1C(=O)O	inactive	inactive	inactive	inactive	inactive	inactive	inactive	inactive	inactive	–	–	–	–	–	–
Nc1ccc(-c2ccc3ccccc3n2)cc1	7.08 µM (active)	7.08 µM (active)	14.7 µM (active)	–	16.5 µM (active)	inactive	inactive	39.8 µM (active)	23.8 µM (active)	inactive	inactive	inactive	inactive	inactive	–
NC[C@@H]1O[C@H](c2ccccc2)Cc2c1ccc(O)c2O	inactive	inactive	inactive	–	inactive	inactive	inactive	–	inactive	–	inactive	–	–	–	–
COc1cc([C@@H]2c3cc4c(cc3[C@H](O)C3COC(=O)[C@@H]32)OCO4)cc(OC)c1OC (stereo not given in full)	inactive	inactive	inactive	inactive	–	inactive	–	inactive	inactive	inactive	inactive	–	–	–	–
O=c1oc(Cl)c(Cl)c2ccccc12	inactive	inactive	13.1 µM (active)	–	13.1 µM (active)	inactive	inactive	50.1 µM (active)	inactive	inactive	inactive	–	–	–	–
Oc1ccc(/C=C/c2ccc(/C=C/c3ccc(O)cc3)c(Br)c2)cc1	inactive	inactive	inactive	–	inactive	inactive	inactive	inactive	inactive	inactive	inactive	–	–	–	–
O=c1ccc2c(OCCCCc3ccccc3)c3ccoc3cc2o1	inactive	inactive	inactive	inactive	inactive	inactive	inactive	–	26.7 µM (active)	–	inactive	–	–	–	–
CC[C@H](NC(=O)c1c(C)c(-c2ccccc2)nc2ccccc12)c1ccccc1	inactive	inactive	inactive	–	inactive	inactive	inactive	inactive	inactive	inactive	inactive	–	–	–	–
CNCCc1cnc(CCC(c2ccccc2)c2ccccc2)[nH]1	inactive	inactive	inactive	inactive	–	inactive	inactive	–	inactive	inactive	inactive	–	–	–	–
N[C@@H](CS(=O)O)C(=O)O	inactive	inactive	inactive	inactive	inactive	inactive	inactive	–	inactive	–	inactive	–	–	–	–
NOCC(=O)O	inactive	inactive	inactive	–	inactive	inactive	inactive	inactive	inactive	inactive	–	–	–	–	inactive
CN1C2CCC1CC(OC(c1ccccc1)c1ccccc1)C2 (stereo not given)	inactive	inactive	inactive	inactive	–	inactive	inactive	–	inactive	inactive	inactive	–	–	–	inactive
CCCCCCCCCCCCCCCCCCOC[C@H](COP(=O)([O-])OCC[N+](C)(C)C)OC	inactive	inactive	14.7 µM (active)	–	8.26 µM (active)	inactive	inactive	inactive	inactive	–	–	–	–	–	inactive
S=C(S)N1CCCC1	inactive	inactive	7.36 µM (active)	9.53 µM (active)	–	inactive	inactive	20 µM (active)	inactive	7.94 µM (active)	inactive	–	–	–	–
CCCCCCCC/C=C\CCCCCCCC(=O)NCCc1ccc(O)c(O)c1	inactive	inactive	inactive	inactive	–	inactive	–	–	7.52 µM (active)	–	inactive	–	–	–	–
C=CC1(C)CC(=O)C2(O)C(C)(O1)C(OC(C)=O)C(O)C1C(C)(C)CCC(O)C12C (stereo not given)	inactive	inactive	inactive	inactive	inactive	inactive	inactive	inactive	inactive	–	–	–	–	–	–
CCCOC(=O)c1c(-c2ccccc2)nc(CC)c(C(=O)SCC)c1CCC	inactive	inactive	inactive	–	inactive	inactive	inactive	inactive	–	inactive	inactive	–	–	–	inactive
CCCCCCC/C=C\CCCCCCCCC(=O)O	inactive	inactive	inactive	inactive	inactive	–	inactive	inactive	21.2 µM (active)	–	inactive	–	–	–	inactive
CC(=O)O[C@H]1CC2(C)[C@@H](C[C@@H](O)[C@H]3[C@@]4(C)CC[C@@H](O)[C@@H](C)[C@@H]4CC[C@@]32C)C1=C(CCC=C(C)C)C(=O)O (stereo not given in full)	inactive	inactive	inactive	inactive	inactive	–	–	inactive	inactive	–	–	–	–	–	–
c1ccc(C(NCCNC(c2ccccc2)c2ccccc2)c2ccccc2)cc1	inactive	inactive	13.1 µM (active)	–	–	inactive	inactive	inactive	inactive	–	inactive	–	–	–	inactive
C=C1C(=O)O[C@@H]2[C@H]3O[C@]3(C)CCC=C(C)CC[C@@H]12	inactive	inactive	18.5 µM (active)	–	11.7 µM (active)	inactive	inactive	inactive	inactive	–	inactive	–	–	–	inactive
CC(=O)N[C@@H](Cc1c[nH]c2ccccc12)C(=O)OCc1cc(C(F)(F)F)cc(C(F)(F)F)c1	inactive	inactive	inactive	inactive	inactive	inactive	inactive	inactive	inactive	–	–	–	–	–	–
CCC1(O)CC2CN(CCc3c([nH]c4ccccc34)[C@@](C(=O)OC)(c3cc4c(cc3OC)N(C=O)C3[C@]45CCN4CC=C[C@@](CC)([C@@H](OC(C)=O)[C@]3(O)C(=O)OC)[C@H]45)C2)C1 (stereo not given in full)	inactive	inactive	inactive	inactive	–	inactive	inactive	–	inactive	–	inactive	–	–	–	inactive

Source: PubChem BioAssay (NCATS)
